# Tested on: HepG2
# Experiment: GSK_TCMDC: Percent inhibition of human HepG2 cell line. Test compounds present at 10uM.
# Type: functional
row,SMILES,Inhibition [%]
1,O=C(Nc1ccc(Cl)cc1)N1CCN(C2CCCCC2)CC1,17
2,Cc1ccccc1CNc1noc(-c2c(-c3ccccc3)noc2C)n1,0
3,Clc1ccc(Nc2nc3ccc(Cl)cc3nc2Nc2ccc(Cl)cc2)cc1,79
4,N#Cc1cccc(Nc2cc(C(F)(F)F)nc(Nc3ccccc3)n2)c1.O=C(O)C(F)(F)F,7
5,COc1cccc(Nc2nc(C)cc(NCc3ccc(-n4ccnc4)cc3)n2)c1,0
6,Cc1cc(=O)c(-c2ccc(Oc3cccc(Cl)c3)cc2)c(C)[nH]1,23
7,COc1ccc(-n2c(=O)c3c(n4c(SC(C)C)nnc24)-c2ccccc2CC32CCCCC2)cc1,0
8,N#Cc1cc([N+](=O)[O-])ccc1-n1nc(-c2cccc(Cl)c2)n(CC2CCCO2)c1=S (configuration not stated),0
9,COc1cccc(C(NC(=O)c2ccccc2)c2ccc3cccnc3c2O)c1 (configuration not stated),52
10,Cc1cc(Nc2ccc(O)cc2)nc2cc(O)ccc12.Cl,0
11,Nc1ncc(-c2ccc3[nH]ccc3c2)c2ccc(-c3ccncc3)cc12,42
12,CC(C)C(=O)NC(c1ccc(Cl)cc1)c1ccc2cccnc2c1O (configuration not stated),53
13,Cc1noc(-c2ccccc2)c1NC(=O)N1CCN(CCCCCCNC(=O)/C=C/c2ccc(Cl)c(Cl)c2)CC1,6
14,Cn1cnc(CCNC(=O)c2ccc(-c3ccc(-c4nc5cc(C(F)(F)F)ccc5[nH]4)s3)cc2)c1,75
15,CSCCCN1CCC(O)(c2ccc3oc(C(=O)Nc4ccc5sc(C)nc5c4)cc3c2)CC1,10
16,CC(C)N1CCC(NC(=O)N2CCCN(c3ncnc4cc(-c5ccc(Cl)cc5)sc34)CC2)CC1.O=C(O)C(F)(F)F,6
17,COc1cc(NC(=O)c2ccc3oc4ccccc4c3c2)ccc1OCCN1CCCCC1.Cl,12
18,COc1cc2nc(N3CC(C)N(C(=O)Cc4ccc(-c5ccccc5)cc4)C(C)C3)nc(N)c2cc1OC (configuration not stated),26
19,CC(COc1ccc2c(c1)OC(C)(C)CC2c1ccccc1)NCC(O)c1cccc(Cl)c1.Cl (configuration not stated),1

row,SMILES,Inhibition [%]
1,C[C@H](Cc1ccc(S(=O)(=O)c2ccc(C[C@@H](C)NC[C@H](O)c3cccc(Cl)c3)cc2)cc1)NC[C@H](O)c1cccc(Cl)c1.Cl,100
2,COc1ccc(-c2ccc(NC(=O)c3ccc(C#N)cc3)cc2)cc1CN1CCNCC1.O=C(O)C(F)(F)F,23
3,N#Cc1ccc(N(CCOc2ccc(Cl)c(F)c2)Cc2ccccc2C(F)(F)F)cc1C(F)(F)F,17
4,CCCCOc1ccc(/C=C/c2ccc(-c3c(C)[nH]c(C)c(Cl)c3=O)s2)cc1,0
5,CCN1CCCC1CN(Cc1ccc(-c2ccc(C(F)(F)F)cc2)cc1)C(=O)Cn1c(CCc2cccc(F)c2F)nc(=O)c2ccccc21.O=C(O)C(O)C(O)C(=O)O (configuration not stated),40
6,COc1ccc(C(=O)CCC(=O)N(Cc2ccc(-c3ccc(CNCCc4ccccc4)cn3)cc2)C(C)CN(C)C)cc1F.O=C(O)C(F)(F)F (configuration not stated),20
7,Cc1cccc2nc(-c3ccc(-c4cccc(CNCCN5CCNCC5)c4)cc3)[nH]c12.O=C(O)C(F)(F)F,9
8,O=C(Nc1cccc(-c2ccc(-c3nc4cc(C(F)(F)F)ccc4[nH]3)s2)c1)c1cccnc1,74
9,CCNC(=O)N1CCN(c2nc(-c3ccccc3)nc(COC)c2Cc2ccc(C)cc2)CC1,27
10,N#Cc1cccc(CN(Cc2ccc(Cl)c(Cl)c2)S(=O)(=O)c2cccc([N+](=O)[O-])c2)c1,3
11,Cc1cc(N[C@@H](Cc2ccccc2)C(=O)NCc2cccs2)nc(NCCc2ccc(F)cc2)n1.O=C(O)C(F)(F)F,3
12,Cl.N#Cc1ccc2c(c1)CCN(CCC1CCC(NC(=O)c3cc4ccc(Br)cc4[nH]3)CC1)C2 (configuration not stated),12
13,CCN1CCN(c2cc(C)c3cc(NC(=O)c4ccc(OC)c(OC)c4)ccc3n2)CC1,28
14,COc1cccc(-c2cc(C(=O)Nc3cc(Oc4ccc(O)cc4)cc([N+](=O)[O-])c3)on2)c1,16
15,CC(C)CCNC(=N)c1ccc(OCCCCCOc2ccc(C(=N)NCCC(C)C)cc2)cc1.Cl,5
16,CC(=O)Nc1cccc(/C=C/C(=O)N2CCC(N3CCCCC3)CC2)c1,1
17,COc1ccc(CCNCc2cc3c(C(C)(C)C)nn(-c4ccc(Cl)cc4)c3[nH]c2=O)cc1OC,13
18,CCOC(=O)c1cc(=O)c2ccc(OCC#N)cc2o1,2
